Test results published in PubChem BioAssay AID623868 (Vanderbilt High Throughput Screening Facility, 2012).
Out of some 2,100 compounds screened, about 760 (36%) were called active.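 How the source made its calls: active means thallium-flux fluorescence traces judged by eye to show enhanced or reduced glutamate response, manual score 1 or -1, so both directions (some results past the limit were not filed as active); inactive means the rest, including fluorescent or raised-baseline compounds.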 A selection follows.

Assay: thallium influx changes without GIRK channels – cell-based, HEK-293 rmGlu8, no GIRK, thallium flux, counter-screen for GIRK activator project, confirmation (AID 623868);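 further: extra codes mark interference with 3 for fluorescent and 4 for baseline rise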
Settings: thallium flux fluorescence, at 10 µM, actives lie on both sides, codes: 1 enhancer, -1 blocker, 0 none, thallium stimulus containing EC20 glutamate
With `CCOc1ccc(NC(=O)Nc2cc(C)ccc2OC)cc1` the manual score was 0 (inactive).
In the case of `S=C(N/N=C/c1ccccc1Cl)Nc1ccccc1`, the manual score is reported as 0 (inactive).
For `O=C(c1oc(=O)c2ccccc2c1-c1ccccc1)N1CCN(C2CCCCC2)CC1`, the manual score was 0 (inactive).
In the case of `O=C(Nc1nncs1)c1ccccc1NS(=O)(=O)c1cccs1`, the manual score is reported as 0 (inactive).
With `CC1CCCC(NC(=S)NC(=O)c2ccccc2Br)C1C` (configuration not stated) the manual score was 1 (active).
For `CCOC(=O)c1c2n(c3c(NCc4ccccc4)ncnc13)CCCC2`, the manual score was -1 (active).
For `O=C1C2C3C=CC(C3)C2C(=O)N1/N=C/c1cn(Cc2ccccc2)c2ccccc12` (configuration not stated), the manual score was 0 (inactive).
For `Cc1c(C#N)c2ccccc2n1CC(=O)O`, the manual score was 0 (inactive).
For `O=c1[nH]c(CS(=O)(=O)c2ccccc2)nc2ccccc12`, the manual score was 0 (inactive).
For `O=C(Nc1nnc(-c2ccc3c(c2)CCCC3)o1)c1ccc(Cl)cc1Cl`, the manual score was 1 (active).
In the case of `CN1C=CC2=C(C#N)C(N)C(C#N)(C#N)C(c3ccccc3)C2C1` (configuration not stated), the manual score is reported as 3 (inactive).
In the case of `O=C(Nc1ccccc1)c1ccccc1NS(=O)(=O)c1ccc(Cl)s1`, the manual score is reported as 0.5 (inactive).
For `Cc1c(Cl)cccc1NC(=S)/C(=C(\[O-])c1ccc(Cl)s1)[n+]1ccccc1`, the manual score was 0 (inactive).
In the case of `CCN(C(=O)CSc1nc2ccccc2n1CCc1ccccc1)C1CCS(=O)(=O)C1` (configuration not stated), the manual score is reported as 0 (inactive).
In the case of `Cc1ccc(CNC(=O)Cc2csc(Nc3nc(=S)[nH]c4ccccc34)n2)cc1`, the manual score is reported as 1 (active).
With `CC(/C=N/n1c(-c2ccco2)n[nH]c1=S)=C\c1ccccc1` the manual score was 1 (active).
With `CC(C)OC(=O)/C(=C/c1cccnc1)NC(=O)c1ccccc1` the manual score was 0 (inactive).
For `CN(c1ccccc1C(=O)Nc1ccccc1C(=O)NCc1ccco1)S(C)(=O)=O`, the manual score was 0 (inactive).
For `O=C(NC(=S)Nc1ccc2c(c1)OCCO2)c1ccccc1`, the manual score was 1 (active).
In the case of `S=C(NCc1ccco1)N/N=C/c1ccc(Cl)cc1`, the manual score is reported as 1 (active).
With `Cc1c(C(=O)O)[nH]c2c1C(=O)CC(c1ccc(Cl)cc1)C2` (configuration not stated) the manual score was 0 (inactive).
In the case of `O=C(NN=C1c2ccccc2-c2ccccc21)c1ccccc1Br`, the manual score is reported as 1 (active).
In the case of `COc1ccc(-c2c(S(=O)(=O)c3ccccc3)cnn2-c2ccccc2)cc1`, the manual score is reported as 0 (inactive).
For `CCc1ccc(CNCCNCC(C)O)cc1` (configuration not stated), the manual score was 0 (inactive).
For `O=C(CCc1ccccc1)NNC(=S)NC(=O)c1ccc(Cl)cc1`, the manual score was 1 (active).
For `COc1cccc(N2CCN(c3c4c(nc5ncnn35)CCC4)CC2)c1`, the manual score was 0 (inactive).
For `CCCCNC(=S)N/N=C1\C(=O)c2cccc3cccc1c23`, the manual score was 1 (active).
In the case of `S=C1NC2=C(CCCC2)C2(CCCCC2)N1`, the manual score is reported as 0 (inactive).
For `CCOC(=O)c1sc(NC(=S)NC(=O)c2ccco2)nc1C`, the manual score was 1 (active).
For `CN(C)S(=O)(=O)c1cccc(NC(=S)Nc2ccc(Cl)cc2Cl)c1`, the manual score was 1 (active).
For `COC(=O)C(CC(C)C)NC(=O)c1ccc([N+](=O)[O-])c(C)c1` (configuration not stated), the manual score was 0 (inactive).
In the case of `O=C(CSc1nc(O)cc(=O)n1-c1ccccc1)N1CCCCC1`, the manual score is reported as 2 (inactive).
For `CCNC(=S)Nc1nc2c(cc1C(=O)OCC)CCCC2`, the manual score was 1 (active).
For `N#Cc1nc(COc2ccccc2)oc1N1CCN(c2cccc(Cl)c2)CC1`, the manual score was 0 (inactive).
For `O=C(O)c1cccc(Nc2nc(N3CCOCC3)nc(N3CCOCC3)n2)c1`, the manual score was -1 (active).
In the case of `CS(=O)(=O)N(CCc1ccccc1)CC(=O)NCc1ccc2c(c1)OCO2`, the manual score is reported as 0 (inactive).
In the case of `Cc1ccc(/C(O)=C2\C(=O)C(=O)N(c3cc(C)on3)C2c2cccc(Br)c2)cc1` (configuration not stated), the manual score is reported as -1 (active).
In the case of `CC1(C)NC(=O)NC2(C)NC(=O)NC(C)(C)C12` (configuration not stated), the manual score is reported as 0 (inactive).
For `S=c1nc(C2CC2)[nH]c2ccccc12`, the manual score was 1 (active).
For `Cc1ccc(C2C3=C(NCCN=C3c3ccccc3)C(=O)N2c2ccccc2)cc1` (configuration not stated), the manual score was 0 (inactive).
For `CC(C)CNC(=S)NC(=O)c1ccc([N+](=O)[O-])cc1`, the manual score was 1 (active).
With `Cc1cccc(-n2c(C)nc3sccc3c2=O)c1` the manual score was 0 (inactive).
In the case of `CC(C)NS(=O)(=O)c1ccc(OCC(=O)Nc2ccc3c(c2)OCO3)c(Cl)c1`, the manual score is reported as 0 (inactive).
In the case of `CCOC(=O)Cn1c(=O)oc2cc(S(=O)(=O)NCCCc3ccccc3)ccc21`, the manual score is reported as 0 (inactive).
With `CC(C)Oc1cccc(C(=O)NC(=S)N2CCN(c3ccc(C(F)(F)F)cc3[N+](=O)[O-])CC2)c1` the manual score was 1 (active).
In the case of `CCCn1c(=O)c2ccccc2n2c(SCc3nc4ccccc4s3)nnc12`, the manual score is reported as -1 (active).
In the case of `O=C(COc1ccc2ccccc2c1CN1CCOCC1)N1CCc2ccccc21`, the manual score is reported as 0 (inactive).
For `Cc1ccc(OCCCC(=O)Nc2nccs2)cc1`, the manual score was 0 (inactive).
With `S=C(NN=C1CCCCCC1)Nc1ccc(Cl)cc1` the manual score was 1 (active).
In the case of `Brc1ccccc1C1=Nn2c(nnc2-c2ccccc2)SC1`, the manual score is reported as 0 (inactive).
In the case of `COc1ccc(OC)c(Nc2cc(-c3ccccc3)nc(N)n2)c1`, the manual score is reported as 0 (inactive).
For `Cc1cccc(OCc2nnc(SCC(=O)N3CCc4ccccc43)n2C)c1`, the manual score was 0 (inactive).
For `CCOc1ccc(-c2nc(-c3ccc(OC)cc3)no2)cc1OCC`, the manual score was 0 (inactive).
With `O=C(NC(=S)Nc1ccc(N2CCOCC2)cc1)c1ccco1` the manual score was 1 (active).
In the case of `CCOC(=O)N1CCC(NC(=O)c2cnn3c2NC(c2ccco2)CC3C(F)(F)F)CC1` (configuration not stated), the manual score is reported as 0 (inactive).
In the case of `COC(=O)c1c(NC(=O)Cc2cccs2)sc(C(=O)NC2CCCCC2)c1C`, the manual score is reported as 0 (inactive).
With `COc1cc(/C=C2\S/C(=N/S(=O)(=O)c3ccc(C)cc3)NC2=O)c([N+](=O)[O-])cc1OC` the manual score was 0 (inactive).
With `O=C(NC(=S)N1CCN(c2ccc(F)cc2)CC1)C12CC3CC(CC(C3)C1)C2` the manual score was 1 (active).
In the case of `Cn1c(=O)c2c(nc3sccn32)n(C)c1=O`, the manual score is reported as 0 (inactive).
With `CCCCN(CCCC)c1nc2ccccc2nc1C(C#N)C(=O)NCCCOC` (configuration not stated) the manual score was 3 (inactive).
For `O=C(Nc1ccc(CN2CCOCC2)cc1)c1cc2ccccn2n1`, the manual score was 0 (inactive).
For `CCOC(=O)c1c(NS(=O)(=O)Cc2ccccc2)sc2c1CCCC2`, the manual score was 1 (active).
In the case of `COc1cc(NC(=O)CS(=O)(=O)c2ccc(C)cc2)cc(OC)c1OC`, the manual score is reported as 0 (inactive).
With `COc1ccc(-n2c(=O)[nH]cc(C(=O)Nc3ccc(NC(C)=O)cc3)c2=O)cc1` the manual score was 0 (inactive).
With `CC1(C)CC2CC(C)(CN2C(=S)NC(=O)c2ccccc2Cl)C1` (configuration not stated) the manual score was 1 (active).
In the case of `O=C(Nc1nnc(-c2ccc(Cl)cc2)o1)c1cccc(N2C(=O)CCC2=O)c1`, the manual score is reported as 1 (active).
For `O=C(O)C1C2C=CC3(CN(C4CCCC4)C(=O)C13)O2` (configuration not stated), the manual score was 0 (inactive).
